Compounds without any hit were thinned out: in the full panel of roughly 83,000, 20% have a hit.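 Plates (96-well) were seeded with cells, treated with compound at one concentration, and incubated for 48 hours before percent growth was determined.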 Values without a mark were called inactive. Active and inactive are the calls of the source. The calls were made as follows: active = growth percent below 10; inactive = the rest.
Key:
Experiment in all cases: NCI-60 one-dose screen, 48 h (100 = growth as untreated, 0 = no growth, -100 = all killed)
Conditions in all cases: 10 µM unless noted
SR leukemia = test system: SR leukemia
RPMI-8226 leukemia = test system: RPMI-8226 leukemia
OVCAR-5 ovarian = test system: OVCAR-5 ovarian
OVCAR-4 ovarian = test system: OVCAR-4 ovarian
SK-OV-3 ovarian = test system: SK-OV-3 ovarian
IGROV1 ovarian = test system: IGROV1 ovarian
OVCAR-3 ovarian = test system: OVCAR-3 ovarian
NCI/ADR-RES ovarian = test system: NCI/ADR-RES ovarian
HS 578T breast = test system: HS 578T breast

Compound | growth (SR leukemia) | growth (RPMI-8226 leukemia) | growth (OVCAR-5 ovarian) [%] | growth (OVCAR-4 ovarian) [%] | growth (SK-OV-3 ovarian) | growth (IGROV1 ovarian) | growth (OVCAR-3 ovarian) | growth (NCI/ADR-RES ovarian) | growth (HS 578T breast)
COc1ccc(/C=C(\C#N)c2cc3ccccc3n2C(C)=O)cc1 | 47.3% | 83.2% | 104 | 96.5 | 107% | 89.8% | 92.8% | 55.6% | 
C[C@H]1OC(=O)/C=C/[C@@H](O)[C@@H](O)CCCCCCCC[C@@H]1O | 118% | 101% | 95.6 | 101 | 94.9% | 103% | 109% | 98.1% | 101%
O=c1c(CNc2ccc(S(=O)(=O)Nc3nccs3)cc2)coc2ccccc12 | 94.7% | 92.1% | 92.8 | 99.9 | 102% | 101% | 110% | 102% | 
COc1ccc(-c2cc(/C=C/C(=O)c3ccc(N)cc3)[nH]n2)cc1 | -20.2% (active) | -29.9% (active) | 54.5 | 33.1 | -8.64% (active) | 32.8% | -34.1% (active) | 17.5% | 
CCNCCCn1c2c(c3ccc([N+](=O)[O-])cc3c1=O)C(=O)c1cc(OC)cnc1-2 | 0% (active) | -22% (active) | 12.3 | 10.4 | -25.3% (active) | -24.1% (active) | -33.1% (active) | -40.2% (active) | 8.88% (active)

Source: PubChem BioAssay (NCI)
